Drawing on PubChem BioAssay (NCI), this text covers growth inhibition for 40 compounds.

The nature of assay [1]: NCI Yeast Anticancer Drug Screen. Data for the rad50 strain (AID 155).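 Note: 0% = growth of vehicle-only cultures of the same strain.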 The settings on record: S. cerevisiae rad50 strain growth inhibition; at 50.0 µM; active compounds read high. The method, boiled down:
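Compounds were tested on a yeast strain with an engineered DNA damage repair alteration; the reported value is growth inhibition normalised to vehicle treatment.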

The nature of assay [2]: NCI Yeast Anticancer Drug Screen. Data for the mec2-1 strain (AID 157). The settings on record: S. cerevisiae mec2-1 strain, at 50.0 µM, active compounds read high. The method, boiled down:
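Yeast mec2-1 mutant treated with compound. Readout: growth inhibition vs vehicle controls.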

Assay [3] in a line: NCI Yeast Anticancer Drug Screen. Data for the sgs1 mgt1 strain (AID 161).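 Note: 0% = growth of cultures given vehicle only.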 The note with it: S. cerevisiae sgs1 mgt1 strain, at 50.0 µM, active compounds read high. Summed up:
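Genetically altered yeast, compound exposure, growth inhibition relative to vehicle.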

The nature of assay [4]: NCI Yeast Anticancer Drug Screen. Data for the cln2 rad14 strain (AID 165).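 Note: 0% = growth equal to vehicle treated cultures.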 The settings on record: S. cerevisiae cln2 rad14 strain, at 50.0 µM, active compounds read high. Summed up:
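cln2 rad14 yeast strain; compound exposure; growth inhibition read vs vehicle controls.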

Assay [5] can be described thus: NCI Yeast Anticancer Drug Screen. Data for the bub3 strain (AID 167). The settings on record: S. cerevisiae bub3 mutant strain, at 50.0 µM, active compounds read high. The method, boiled down: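 Growth of a checkpoint-deficient yeast mutant is measured after compound exposure. Values represent inhibition relative to vehicle.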
The nature of assay [6]: NCI Yeast Anticancer Drug Screen. Data for the mlh1 rad18 strain (AID 175). The note with it: S. cerevisiae mlh1 rad18 strain growth inhibition; at 50.0 µM; active compounds read high. The method, boiled down: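 Yeast w/ defined DNA-repair lesions; compound exposure; growth vs vehicle controls → % inhibition.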

SMILES strings stand for the structures. Compounds without any hit were thinned out: in the full panel of roughly 79,000, 15% have a hit. Unmarked numbers belong to inactive results. Calls of active or inactive are those of the source. Cut-off read from the data, not from the text of the source: active = growth inhibition above about 70%; inactive = the rest.

In the case of `C1CCC2(CC1)CCCO2`, the growth inhibition is -6.3% in assay [1]; 6.2% in assay [2]; -0.9% in assay [3]; 10.5% in assay [4]; 23.6% in assay [5]; 19.4% in assay [6].
`CN(CC(C)(C)C(O)c1ccccc1)C(=O)c1ccccc1` (stereo not given): the growth inhibition in assay [1] is 0.95%; in assay [2] it was -5.7%; in assay [3], 12.7%; in assay [4] it was 20.7%; in assay [5], 8.2%; in assay [6], 12.6%.
With `COc1ccc(C2=C(N)c3cc(OC)ccc3C2=O)cc1`, the growth inhibition in assay [1] was 41.1%; in assay [2], 12.3%; in assay [3], 33%; in assay [4] it was -0.3%; in assay [5] it was 32.1%; in assay [6], -24.8%.
As for `COc1cc2c(cc1OC)-c1c(C)c3ccc(OC)c(NCCO)c3c[n+]1CC2`, the growth inhibition in assay [1] was -43.2%; in assay [2], -10%; in assay [3], -29.7%; in assay [4] it was -17%; in assay [5], -0.4%; in assay [6], -8.3%.
For the compound `O=c1cc(-c2ccc(Cl)cc2)oc(-c2ccc(Cl)cc2)c1`, the growth inhibition in assay [1] is 5.5%; in assay [2], -7.65%; in assay [3], 4.05%; in assay [4], -35.9%; in assay [5] it was 0.7%; in assay [6] it was 2.8%.
On to `COCC1(c2ccccc2)C(=O)N(C)C(=O)N1C` (stereo not given), for which the growth inhibition is -7.6% in assay [1]; 2.5% in assay [2]; -6.25% in assay [3]; -6.3% in assay [4]; -9.85% in assay [5]; 5.25% in assay [6].
For `Nc1ccc(S(=O)(=O)n2cccc2)cc1`, the growth inhibition was -8.9% in assay [1]; 1.2% in assay [2]; -19.9% in assay [3]; -6.4% in assay [4]; -9.25% in assay [5]; -10.5% in assay [6].
In the case of `COc1cccc2c1C(=O)OC2c1cccc2ccccc12` (stereo not given), the growth inhibition in assay [1] is 10.5%; in assay [2] it was -7.45%; in assay [3] it was 7.25%; in assay [4], 28.2%; in assay [5], 4.3%; in assay [6], 16%.
For `O=c1[nH]c(=O)c2nc[nH]c(=O)c2[nH]1`, the growth inhibition was -8.55% in assay [1]; -8.45% in assay [2]; -4.2% in assay [3]; -3.55% in assay [4]; -11.6% in assay [5]; -13.2% in assay [6].
Take `CN=C(N/N=C/c1ccccc1)N(C)C`: the growth inhibition in assay [1] was 5.95%; in assay [2] it was 11.1%; in assay [3] it was -5.35%; in assay [4], -3%; in assay [5], 23.9%; in assay [6], 10.4%.
With `CCOC(=O)CC(=O)CC`, the growth inhibition in assay [1] was 8.5%; in assay [2], -16.6%; in assay [3], -18.8%; in assay [4], 7.55%; in assay [5], -6.45%; in assay [6], 3.25%.
Turning to `O=C(O)COc1cccc2ccccc12`, the growth inhibition in assay [1] is 5.25%; in assay [2], -18.6%; in assay [3], -0.7%; in assay [4], -24.6%; in assay [5] it was 1.75%; in assay [6], 14.7%.
`COc1ccc(C=Nc2ccc(O)cc2)cc1`: the growth inhibition is 5.45% in assay [1]; -2.3% in assay [2]; -8.35% in assay [3]; 34.1% in assay [4]; -22.6% in assay [5]; -13.9% in assay [6].
For the compound `CC(C)=Nn1cnc(C(=N)C#N)c1N`, the growth inhibition was 22.9% in assay [1]; 3.5% in assay [2]; -0.9% in assay [3]; 14.5% in assay [4]; 4.8% in assay [5]; -7.45% in assay [6].
As for `CCCCCCCCCCCCCCCCCC(=O)OCC([N+](=O)[O-])([N+](=O)[O-])[N+](=O)[O-]`, the growth inhibition was -9.3% in assay [1]; -1.3% in assay [2]; -5.3% in assay [3]; -19% in assay [4]; -26.1% in assay [5]; 1.9% in assay [6].
As for `Cc1ccc(C)c(OC(=O)NC2CCCCC2)c1`, the growth inhibition in assay [1] was -4.9%; in assay [2] it was -15.1%; in assay [3], -15.1%; in assay [4], -57.6%; in assay [5] it was 0%; in assay [6], -19.9%.
For the compound `Cc1ccc(N=C(Nc2ccc(C)cc2)C(c2ccccc2)c2ccccc2)cc1`, the growth inhibition in assay [1] is 12%; in assay [2], -1.85%; in assay [3], 5.9%; in assay [4], 7.65%; in assay [5], 6.5%; in assay [6], 30.6%.
Regarding `CCSCCC(Nc1ncnc2nc[nH]c12)C(=O)O` (stereo not given), the growth inhibition in assay [1] was -17.8%; in assay [2], 8.75%; in assay [3] it was -5.65%; in assay [4], -17%; in assay [5] it was -4.8%; in assay [6] it was -19.4%.
Regarding `CCC(=O)OCCCc1ccccc1`, the growth inhibition is 22.1% in assay [1]; 8.25% in assay [2]; 15.8% in assay [3]; 9.25% in assay [4]; 12.3% in assay [5]; 10.8% in assay [6].
Take `CCSCCC(C)(N)C(=O)O` (stereo not given): the growth inhibition in assay [1] was -7.35%; in assay [2], -8.85%; in assay [3] it was -12.3%; in assay [4], -38.7%; in assay [5], 2.3%; in assay [6], -3.7%.
In the case of `CCCCCCCC(=O)NS(=O)(=O)c1ccccc1`, the growth inhibition in assay [1] was 31.7%; in assay [2], 20.7%; in assay [3] it was 27.8%; in assay [4], 52.2%; in assay [5], 37.2%; in assay [6], 39.8%.
For the compound `CC(=O)c1ccccc1`, the growth inhibition is 1.4% in assay [1]; -12.9% in assay [2]; -16.1% in assay [3]; -5.7% in assay [4]; -18.2% in assay [5]; -23.8% in assay [6].
As for `COc1ccc2nc(-c3ccc(F)cc3)cc(C(=O)O)c2c1`, the growth inhibition in assay [1] was -4.6%; in assay [2], -14.7%; in assay [3], 9.75%; in assay [4], 16.9%; in assay [5], 10.2%; in assay [6] it was 17.1%.
As to `CCOCCn1c(=O)cc(C)c2ccccc21`, the growth inhibition was -20.3% in assay [1]; 1.6% in assay [2]; -16.8% in assay [3]; -41.3% in assay [4]; 14.2% in assay [5]; -13.7% in assay [6].
Take `CN(CCc1ccccn1)C(=S)N/N=C/c1ccccn1`: the growth inhibition was 77% (active) in assay [1]; 83.8% (active) in assay [2]; 91% (active) in assay [3]; 89.7% (active) in assay [4]; 89.8% (active) in assay [5]; 91% (active) in assay [6].
Turning to `CN1CCN(C(=O)NC2CCCCC2)CC1`, the growth inhibition in assay [1] is -2.1%; in assay [2], -10.9%; in assay [3] it was 3.35%; in assay [4], -44.4%; in assay [5], -8.4%; in assay [6], -7.6%.
With `O=C(NC(CC(NC(=O)OCc1ccccc1)NC(=O)OCc1ccccc1)NC(=O)OCc1ccccc1)OCc1ccccc1`, the growth inhibition is -2.55% in assay [1]; 7.1% in assay [2]; -0.1% in assay [3]; 5.6% in assay [4]; 0.85% in assay [5]; -4.55% in assay [6].
`C/C=C/C=c1/[nH]c(=O)/c(=C\C)[nH]c1=O`: the growth inhibition is -6.85% in assay [1]; -5.15% in assay [2]; -10.6% in assay [3]; -21.5% in assay [4]; 0.95% in assay [5]; -14.2% in assay [6].
In the case of `CCC(C)(O)C#CC(C)(O)CC` (stereo not given), the growth inhibition in assay [1] is -0.1%; in assay [2], -0.95%; in assay [3], 11.8%; in assay [4] it was -63%; in assay [5], 9.8%; in assay [6], -40.8%.
Turning to `c1ccc(NP2(Nc3ccccc3)=NP(Nc3ccccc3)(Nc3ccccc3)=NP(Nc3ccccc3)(Nc3ccccc3)=N2)cc1`, the growth inhibition in assay [1] is -12.2%; in assay [2], 5.55%; in assay [3] it was -10.4%; in assay [4], 15.2%; in assay [5], 17.1%; in assay [6] it was -2.2%.
As for `C=C1C(=O)SC(=NCc2ccccc2)N1C`, the growth inhibition was 24.4% in assay [1]; 16.4% in assay [2]; 19.9% in assay [3]; 19.9% in assay [4]; 0% in assay [5]; 25.8% in assay [6].
Consider `CCOC(=O)Nc1cc(Cl)c2nnn(C(=O)OCC)c2n1`, for which the growth inhibition in assay [1] was 95.8% (active); in assay [2], 98.2% (active); in assay [3] it was 97.9% (active); in assay [4] it was 90.7% (active); in assay [5], 96.7% (active); in assay [6] it was 97.6% (active).
Consider `C1CCC(c2nn[nH]n2)CC1`, for which the growth inhibition in assay [1] was 2.3%; in assay [2], -7.05%; in assay [3] it was 3.25%; in assay [4], 11.7%; in assay [5], 8.05%; in assay [6], 1%.
As for `COc1ccc(C2=C(c3ccccc3)C(C)(C)Oc3ccc4ccccc4c32)cc1`, the growth inhibition is -44.8% in assay [1]; -0.05% in assay [2]; -5.9% in assay [3]; 14.2% in assay [4]; -2.8% in assay [5]; -7.3% in assay [6].
In the case of `O=CC1CCCc2ccccc21` (stereo not given), the growth inhibition in assay [1] is 17.1%; in assay [2] it was -20.5%; in assay [3] it was -0.7%; in assay [4] it was -5.7%; in assay [5], 3.9%; in assay [6] it was 5.6%.
In the case of `CCC1CCCCC1O` (stereo not given), the growth inhibition in assay [1] was 1.6%; in assay [2], -7%; in assay [3], -30.5%; in assay [4] it was 7.35%; in assay [5], -22.7%; in assay [6], 6.1%.
For the compound `C=CCNC(=O)/C=C/C`, the growth inhibition in assay [1] was 1.95%; in assay [2] it was 0.65%; in assay [3] it was -2.1%; in assay [4], 1.8%; in assay [5], 9.75%; in assay [6] it was -4.35%.
In the case of `COc1ccc(OC)c(CC(N)=O)c1`, the growth inhibition in assay [1] is -5.5%; in assay [2] it was 4.6%; in assay [3], -0.9%; in assay [4], -23.8%; in assay [5] it was 21.4%; in assay [6], -8.85%.
With `Cc1cc(OC(=O)c2c(C)cc(OC(=O)c3c(C)cc(O)cc3O)cc2O)cc(O)c1C(=O)O`, the growth inhibition in assay [1] is -7.15%; in assay [2] it was -44.7%; in assay [3] it was -19.4%; in assay [4], -3.55%; in assay [5] it was -27.4%; in assay [6] it was -2.15%.
On to `Nc1[nH]c(=S)[nH]c(=O)c1N=Cc1ccc2c(c1)OCO2`, for which the growth inhibition in assay [1] is 13.2%; in assay [2], 10%; in assay [3], 61.4%; in assay [4], 12.7%; in assay [5], 16.2%; in assay [6], 9.7%.
